# POLB inh – DNA polymerase beta (human) inhibition; AID 485314; 1.3% of 340,000 active; Potency, µM (series often up to 114 µM), inactives show at the top dose activity change, negative = inhibition, most hits filed as inhibitors; P06746; Pol beta primer extension/strand displacement, fluorescence kinetic; also: % is scaled to controls: 0 for no effect and ±100 for the full control effect
#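 10 nM enzyme + cpd, 15 min RT; start with substrate 50 nM final; read 0 min and after 10 min RT. Corrected, normalized data; 4-parameter Hill curve fit.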
# POLK inh – blocks human DNA polymerase kappa activity | purified Pol kappa, fluorescent DNA synthesis assay, 10 min | Potency, µM (doses to about 107 µM), without a hit: at the top dose activity, negative = inhibition, usual class: inhibitors | 0.53% of 400,000 active; also: % is scaled to controls: 0 for no effect and ±100 for the full control effect
#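 Readout: fluorescence, taken kinetically at 0 and 10 min. Conditions: 10 nM Pol kappa, 15 min RT compound preincubation, 50 nM substrate final. Controls: enzyme-free buffer wells.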
# Pol iota inh – blocks human DNA polymerase iota activity; Q9UNA4; Pol iota fluorescent replication assay, 10 min; Potency, µM (titrated, usually from 115 µM), for the others: at the top dose activity, negative = inhibition, hits mostly inhibitors; 1% of 390,000 active
#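 Pol iota at 10 nM preincubated 15 min with compounds at room temperature; reaction started with fluorescent substrate, 50 nM final. Fluorescence read kinetically at 0 and 10 min; buffer-only wells as negative control.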
# L3MBTL1 inh – L3MBTL1 (human) inhibition; Q9Y468; AlphaScreen L3MBTL1–H3K9me1 peptide binding; Potency, µM (highest dose often 57.1 µM), for the others: at the highest dose activity, negative = inhibition, usual class: inhibitors; 0.66% of 230,000 active; AID 485360; also: % is scaled to controls: 0 for no effect and ±100 for the full control effect; nearly all actives have a fitted effect of over 60% in size
# Target sequence (Q9Y468 whole entry, looked up): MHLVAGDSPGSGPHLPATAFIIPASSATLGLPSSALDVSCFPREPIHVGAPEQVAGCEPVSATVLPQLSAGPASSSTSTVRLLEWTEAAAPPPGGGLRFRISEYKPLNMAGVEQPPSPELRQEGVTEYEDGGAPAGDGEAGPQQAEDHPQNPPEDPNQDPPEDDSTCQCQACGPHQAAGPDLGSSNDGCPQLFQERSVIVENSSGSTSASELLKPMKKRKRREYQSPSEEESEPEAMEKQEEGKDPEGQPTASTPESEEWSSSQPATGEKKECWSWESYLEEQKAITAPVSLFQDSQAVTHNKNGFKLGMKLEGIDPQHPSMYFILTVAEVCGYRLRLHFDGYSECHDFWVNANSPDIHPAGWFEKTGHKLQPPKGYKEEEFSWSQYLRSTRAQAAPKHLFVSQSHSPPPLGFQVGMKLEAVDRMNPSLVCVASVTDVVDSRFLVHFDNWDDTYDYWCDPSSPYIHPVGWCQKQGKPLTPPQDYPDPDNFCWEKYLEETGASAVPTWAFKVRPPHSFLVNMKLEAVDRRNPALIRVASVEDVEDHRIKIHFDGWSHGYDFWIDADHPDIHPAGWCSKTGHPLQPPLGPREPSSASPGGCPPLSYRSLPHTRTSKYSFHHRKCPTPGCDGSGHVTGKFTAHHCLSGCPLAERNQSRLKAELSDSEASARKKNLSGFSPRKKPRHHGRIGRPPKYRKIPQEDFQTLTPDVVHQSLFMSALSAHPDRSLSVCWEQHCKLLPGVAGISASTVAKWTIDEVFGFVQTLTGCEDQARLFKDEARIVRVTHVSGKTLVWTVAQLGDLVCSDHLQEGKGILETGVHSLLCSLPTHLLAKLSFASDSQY
#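 AlphaScreen assay: L3MBTL1 (50 nM final) was preincubated 30 min at room temperature with biotinylated H3(1-15)K9me1 peptide (75 nM final), then 30 min with library compounds; streptavidin donor and nickel chelate acceptor beads (10 ug/mL final) added, 30 min dark.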
# Pol eta inh – DNA polymerase eta (human) inhibition; Potency, µM (highest dose often 114 µM), inactives show at the highest dose activity change, negative = inhibition, usual class: inhibitors; Q9Y253; 1.2% of 390,000 active; recombinant Pol eta, fluorescent DNA replication assay; AID 588591; also: % is scaled to controls: 0 for no effect and ±100 for the full control effect
#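 Fluorescent replication assay: 50 nM final substrate added after a 15 min room-temperature compound preincubation with 10 nM enzyme. Signal taken at 0 min and again at 10 min.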
# * marks the source's active call; other numbers are inactive results; ? = inconclusive; · = no result given; [ ] = remark or other dose. Hits are enriched below; roughly 2.4% of the tested compounds scored in any of these assays. Calls follow the shape of the dose curve; as a rule, active = well fitted curve in the direction sought with a large enough effect; inconclusive = small, poorly fitted or top-dose-only effect, or another doubt; inactive = no such curve, though single readings can be large; an effect the other way counts as inactive or inconclusive. Potency is read from the fitted curve at half-maximal effect.
SMILES,POLB inh,POLK inh,Pol iota inh,L3MBTL1 inh,Pol eta inh
COc1ccc(/C=N/Nc2ncnc3c2[nH]c2ccc(C)cc23)c(OC)c1OC,1%,-2%,22%,·,25µM*
CC(=O)Nc1ccc(C)cc1-c1nc2ccccc2n(Cc2cccc(Br)c2)c1=O,-9%,-3%,32%,·,-17%
CC(=O)N1CCN(c2csc3ccc(Br)cc3c2=O)CC1,2%,-9%[60.1 µM],40%,·,-11%
CC(C)OCCCN(Cc1ccco1)C(=O)c1cc2c(s1)-c1ccccc1OC2,2%,-4%,-1%,·,-12%
CCOc1ccc(NC(=O)CSc2nnc(-c3ccccc3)n2N)cc1,22µM*,-14%,-1%,37%,?
Cc1ccc(NC(=O)CCn2c(=O)c3cccn3c3ccccc32)c(C)c1,0%,1%,89µM*,·,0%
CCS(=O)(=O)c1ncc(Cl)c(C(=O)N2CCN(c3ccc(OC)cc3)CC2)n1,-2%,5%,2%,·,·
COc1cc2c(C(=O)N3CCN(c4cccc(C(F)(F)F)c4)CC3)cn(CC(C)C)c(=O)c2cc1OC,-5%,-13%[60.1 µM],89µM*,·,-21%
O=C(/C=C/c1ccc(Br)cc1)c1ccco1,-17%,-9%,?,7%,2%
O=C(O)/C(=C\c1cccc(O)c1)c1ccc(S(=O)(=O)N2CCCC2)s1,·,?,?,-26%,35µM*
Cc1ccc(CSc2oc(-c3ccco3)nc2S(=O)(=O)c2ccc(Cl)cc2)cc1,0%,-1%,-21%,·,3%
O=C(Cn1ncn2c(cc3ccccc32)c1=O)NCc1ccco1,50µM*,3%[60.1 µM],?,?,89µM*
CC(C)C[C@@H](CNCC(=O)[C@H](Cc1c[nH]c2ccccc12)NC(=O)c1[nH]cnc1C(=O)N[C@H](CN)CC(C)C)NC(=O)c1nc[nH]c1C(=O)N[C@@H](CC(=O)O)C(=O)O,·,?,?,·,50µM*
CCc1nnc(N/N=C/c2c(Cl)cccc2Cl)n1N,15%,-6%,13µM*,-4%,-2%
Cc1ccc(NC(=O)CN2C(=O)N/C(=C/c3ccco3)C2=O)cc1,6.3µM*,?,13µM*,-88%,?
COc1ccc(NC(=O)Cn2c(=O)n(Cc3nc(-c4ccccc4)no3)c(=O)c3cc4c(cc32)OCO4)cc1Cl,9%,2%,16%,·,-9%
O=C(OCC1OC(OC(=O)c2cc(O)c(O)c(OC(=O)c3cc(O)c(O)c(O)c3)c2)[C@@H](OC(=O)c2cc(O)c(O)c(OC(=O)c3cc(O)c(O)c(O)c3)c2)C(OC(=O)c2cc(O)c(O)c(OC(=O)c3cc(O)c(O)c(O)c3)c2)C1OC(=O)c1cc(O)c(O)c(OC(=O)c2cc(O)c(O)c(O)c2)c1)c1cc(O)c(O)c(OC(=O)c2cc(O)c(O)c(O)c2)c1 (some centres not stated),·,0.006µM*,·,·,·
CC1=C(C(=O)OCc2ccccc2)C(c2ccc(C)cc2)NC(=O)N1 (configuration not stated),·,·,·,·,-14%
COc1cccc(C(=O)Nc2ccccc2)c1,22%,-6%,20%,3%,-10%
COc1cccc(Nc2ccc(N3CCCCC3)cc2)c1OC,·,-5%,?,35µM*,-13%
O=C(CCNS(=O)(=O)c1ccccc1F)OCc1ccccc1Cl,·,-16%,-2%,10%,-16%
CCNC(=O)C1CCCN(c2nn3cc(-c4ccc(C)cc4)nc3s2)C1 (configuration not stated),-14%,-9%,-4%,·,0%
CN(C)CCN(C(=O)/C=C/c1cccs1)c1nc2c(F)cc(F)cc2s1,40µM*,-8%,?,-1%,-38%
O=C(CCN1C(=O)/C(=C/c2ccccc2)SC1=S)NC1CCS(=O)(=O)C1 (configuration not stated),17%,-11%,69%,·,-16%
OC1OC[C@@H](O)[C@@H](O)[C@@H]1O (some centres not stated),·,11%[60.1 µM],·,·,·
SMILES,POLB inh,POLK inh,Pol iota inh,L3MBTL1 inh,Pol eta inh
COc1ccccc1Nc1nn2c(=O)c3ccc(C(=O)NCCc4ccccc4)cc3nc2s1,?,0%,-10%,·,79µM*
CC[C@H](NC(=O)[C@H](CCCN=C(N)N)NC(=O)[C@H](Cc1c[nH]c2ccccc12)NC(=O)[C@@H](N)CS)C(=O)N[C@@H](CCCN=C(N)N)C(=O)N[C@@H](Cc1ccc(O)cc1)C(N)=O,·,6%[60.1 µM],·,·,·
CC1=C(c2ccc(C(C)C)cc2)S(=O)(=O)N=C1N1CCC(C(=O)NCc2ccco2)CC1,-2%,2%,19%,·,·
COC1=CC(=O)c2ccccc2C1=O,·,10%,14µM*,-10%,?
O=C(/C=C/c1ccc(O)c(O)c1)c1ccc(O)cc1O,·,21µM*,·,·,·
COC(=O)[C@H](Cc1ccccc1)N(Cc1ccc(C)cc1)S(C)(=O)=O,·,-11%,3%,·,·
COc1ccc(CCNC(=O)C(=O)NCC(c2ccc3c(c2)OCO3)N2CCOCC2)cc1OC (configuration not stated),17%,-4%[60.1 µM],-14%,·,-1%
COc1cc(/C=N/Nc2ccccn2)ccc1O,-14%,-10%,29%,-17%,-15%
CNCC[C@H](Oc1ccccc1OC)c1ccccc1,·,-5%[19.4 µM],·,·,·
Cc1cc(C)cc(N2CCn3c2nc2c3c(=O)n(Cc3ccc(Cl)cc3)c(=O)n2C)c1,-16%,-12%,8%,·,-10%
O=C(O[C@H]1[C@H](Cc2ccccc2)NS(=O)(=O)[C@H]2C[C@@H]3C=C[C@]12O3)c1ccccc1Br,·,-3%,15%,·,·
Cn1nnnc1N=N/C(=N/Nc1ccccc1)c1ccccc1,-1%,6%,8%,2.8µM*,-5%
COc1ccc(-c2cn3nc(N4CCCC(C(=O)Nc5cccc(Cl)c5C)C4)sc3n2)cc1 (configuration not stated),-2%,-13%,15%,·,7%
CC1=NN(c2ccc(C)cc2C)C(=O)C1C(c1ccccc1O)C1C(=O)N(c2ccc(C)cc2C)N=C1C (configuration not stated),39%,-11%,0.89µM*,-4%,-9%
O=C(O)/C(CC(=O)c1ccc(Cl)cc1)=N/Nc1ccc([N+](=O)[O-])cc1[N+](=O)[O-],?,?,?,·,89µM*

# Assay outcomes from PubChem.
